# Reference: PubChem BioAssay AID1851 (National Center for Advancing Translational Sciences (NCATS), 2009)
# The whole screen tested about 16,000 compounds, of which about 5,100 (32%) were called active. Roughly 25% stayed inconclusive and do not appear here. The list shows a part of the results. Values without a mark were called inactive. The call rests on the fitted dose curve; in most records, active means well fitted curve in the direction sought with a large enough effect; inconclusive means small, poorly fitted or top-dose-only effect, or effect the other way; inactive means no such curve, though single readings can be large or run the other way.
# Molecular target: Cytochrome P450 3A4 (Homo sapiens) (UniProt P08684)
# Sequence (P08684 whole entry, looked up): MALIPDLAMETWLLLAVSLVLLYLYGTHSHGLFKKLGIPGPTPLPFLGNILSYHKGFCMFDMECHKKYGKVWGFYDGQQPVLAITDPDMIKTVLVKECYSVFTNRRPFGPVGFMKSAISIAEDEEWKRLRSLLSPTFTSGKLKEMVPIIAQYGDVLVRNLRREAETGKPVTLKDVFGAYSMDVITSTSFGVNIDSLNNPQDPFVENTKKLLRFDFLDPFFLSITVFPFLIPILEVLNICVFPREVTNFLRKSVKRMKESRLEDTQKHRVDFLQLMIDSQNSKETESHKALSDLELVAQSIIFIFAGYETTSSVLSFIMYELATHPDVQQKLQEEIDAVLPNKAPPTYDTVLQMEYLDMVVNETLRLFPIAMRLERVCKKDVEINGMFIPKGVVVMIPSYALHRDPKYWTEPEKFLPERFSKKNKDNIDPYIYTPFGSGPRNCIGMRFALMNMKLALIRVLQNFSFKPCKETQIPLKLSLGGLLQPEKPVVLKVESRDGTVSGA
# Experiment: Cytochrome panel assay with activity outcomes
# Settings: recombinant CYP, pro-luciferin dealkylation, luminescence, p450-cyp3a4; series mostly up to 57.1 µM
# Procedure: The P450 gene superfamily is involved in the metabolism and clearance of xenobiotics. This assay used various human CYP P450 isozymes to measure the dealkylation of various pro-luciferin substrates to luciferin. The luciferin is then measured by luminescence after the addition of a luciferase detection reagent. Pro-luciferin substrate concentration in the assay was equal to its KM for its CYP P450 isozyme. Inhibitors and some substrates limit the production of luciferin, and decrease measured luminescence.
# NCGC Assay Protocol Summary:
# 1, Reagent, 2 uL, Isozyme and Pro-Luciferin
# 2, Library compounds, 23 nl, 40 uM to 0.24 nM dilution series
# 3, Controls, 23 nl, Isozyme specific inhibitor
# 4, Reagent, 2 uL, NADPH regeneration solution
# 5, Incubation time, 60 min, Isozyme specific temperature
# 6, Reagent, 4ul, Detection reagent
# 7, Incubation time, 20 min, Isozyme specific temperature
# 8, Detection, 1 sec, ViewLux luminescent read
# The luciferase-based P450-GloTM Screening Systems were obtained from Promega (Madison, WI) for CYP 1A2 (V9770), CYP 2C9 (V9790), CYP2 C19 (V9880), CYP 2D6 (V9890), and CYP 3A4 Luciferin-PPXE (V9910) and were adapted for 1,536-well microplates and an automated protocol. The control compounds furafylline for 1A2 (F124), sulfaphenazole for CYP 2C9 (S0758), ketoconazole for CYP 2C19 (K1003), quinidine for 2D6 (Q3625), and ketoconazole for 3A4 (K1003) were purchased from Sigma Aldrich (St. Louis, MO). Recombinant P450 enzymes were obtained from baculovirus constructs expressed in insect cells (BD/Gentest).
# Medium-binding white solid Kalypsys plates used. Mixtures kept on ice. 1A2: 10 nM 1A2, 100 uM Luc-ME, 100 mM KPO4; 2C9: 10 nM 2C9, 100 uM Luc-H, 25 mM KPO4; 2C19: 5 nM 2C19, 10 uM Luc-H EGE, 50 mM KPO4; 2D6: 5 nM 2D6, 30 uM Luc-ME EGE, 100 mM KPO4; 3A4: 10 nM, 25 uM Luc-PPXE. All amounts are reflected in their final concentration, working concentration is 2x.
# NADPH regeneration solution: 1.3 mM NADP+, 3.3 mM glucose-6-phosphate, 3.3 mM MgCl2, 0.4 U/mL glucose-6-phosphate dehydrogenase for all isozymes, 200 mM KPO4 for 3A4. Mixture prepared at RT but kept on ice during automated run.
# RT incubation in auxilliary plate hotel for 1A2, 2D6, and 3A4; 37C for 2C9 and 2C19.
# Keywords: P450, CYP1A2, CYP2C19, CYP2C9, CYP2D6, CYP3A4, Luciferase, MLSMR, MLSCN, NIH Roadmap, qHTS, NCGC
# On the % scale 0 is the no-effect control and ±100 the full control effect.
Structure (SMILES),AC50,"activity, negative = inhibition"
CCN1C(=O)C(CC(=O)Nc2ccc(OC)cc2)N(Cc2cccs2)C1=S (stereo not given),3.98 µM (active),
CC1(C)Cc2c(C#N)c(SCc3ccccc3)nc(N3CCOCC3)c2CO1,25.1 µM (active),
COC(=O)C1=C(CSc2nncn2C)NC(=O)NC1c1ccc(F)cc1 (stereo not given),inactive,
CN1CCc2cc(Cl)c(O)cc2[C@@H](c2ccccc2)C1,inactive,
Cn1c(=O)c2cc(S(=O)(=O)NCCC(=O)Nc3ccc(Cl)cc3)ccc2n(C)c1=O,inactive,
N[C@@H](CSCc1ccc(I)cc1)C(=O)O,,-8.11% [at 11.4 µM]
O=C(CSc1nnc(-c2ccc(Cl)cc2Cl)n1C1CCCCC1)NC1CCS(=O)(=O)C1 (stereo not given),10 µM (active),
NC(N)=NC(=O)Cc1c(Cl)cccc1Cl,inactive,
Cc1nn(CCc2n[nH]c(=S)n2-c2ccc(F)c(Cl)c2)c(C)c1[N+](=O)[O-],3.16 µM (active),
Cc1cccc(CNc2nc(-c3cccnc3)nc3ccccc23)c1,1 µM (active),
O=C(Nc1nn[nH]n1)c1nc(-c2ccccc2)cc(=O)[nH]1,,-3.85% [at 11.4 µM]
COc1ccc(O[C@H]2C=C[C@@H](c3ccccc3)O[C@H]2CO/N=C(/C)CCC(=O)OC[C@@H]2O[C@H](c3ccccc3)C=C[C@@H]2Oc2ccc(OC)cc2)cc1,3.98 µM (active),
C=CCn1cc(/C=N\NC(=O)c2cc3c(ccc4ccccc43)o2)c2ccccc21,10 µM (active),
CO/N=C(\C(=O)N[C@@H]1C(=O)N2C(C(=O)[O-])=C(C[N+]3(C)CCCC3)CS[C@@H]12)c1csc(N)n1,inactive,
Cc1ccnc(N)c1,inactive,
NCCC(=O)O,inactive,
COc1ccc([C@@H]2CC(=O)c3c(O)cc(O[C@H]4O[C@@H](CO[C@H]5O[C@@H](C)[C@@H](O)[C@@H](O)[C@@H]5O)[C@@H](O)[C@@H](O)[C@@H]4O)cc3O2)cc1O,inactive,
CCC/C=C(\CCC)C(NC(=O)c1ccccc1)c1ccccc1 (stereo not given),10 µM (active),
COC(=O)c1ccc(N2CCN(CC(=O)c3ccc(-c4ccccc4)cc3)CC2)c([N+](=O)[O-])c1,,15.7% [at 2.29 µM]
CCOC(=O)c1sc(C)c(C(=O)NCC(C)(C)CN(C)C)c1N,inactive,
O=C(CCCNS(=O)(=O)c1cccc2nsnc12)NCCc1ccccc1,7.08 µM (active),
C[C@@H](C(=O)NCCF)[C@H]1C[C@]1(C)[C@H](NC(=O)OCc1ccccc1)c1ccccc1,3.98 µM (active),
Cc1cc2c(s1)CCCCC(=O)N2,inactive,
FC(F)(F)c1ccccc1-c1nc(NC2CCNCC2)c2ccccc2n1,inactive,
C#CCn1c(=O)c2c(ncn2C)n(C)c1=O,inactive,

Structure (SMILES),AC50,"activity, negative = inhibition"
C/C(CCN1CCCc2nc(C)c(C)cc21)=N\OC[C@@H](O)[C@@H]1O[C@@H]2OC(C)(C)O[C@@H]2[C@H]1O,,-10.8% [at 11.4 µM]
Cn1c(CCN2CCCCC2)nc2cc([N+](=O)[O-])ccc21,inactive,
CN1[C@@H]2CC[C@H]1CC(OC(c1ccccc1)c1ccccc1)C2 (stereo not given in full),inactive,
COC(=O)/C(=C\C(=O)c1ccccc1)Nc1cccc(C(F)(F)F)c1,inactive,
COc1cc(/C=C\c2ccc(OC)cc2OC)cc(OC)c1,15.8 µM (active),
Cc1cc(C)cc(N(C(=O)c2ccccn2)C(C(=O)NC2CCCCC2)c2cccs2)c1 (stereo not given),5.01 µM (active),
CN(C)S(=O)(=O)Oc1cccc(C(=O)Nc2ccccc2Cl)c1,,-12.3% [at 11.4 µM]
COc1ccc(CCN2CC34C=CC(O3)C(C(=O)NCc3ccccc3)C4C2=O)cc1OC (stereo not given),2.82 µM (active),
CC(=O)Nc1ccc(S(=O)(=O)N=S(C)C)cc1,inactive,
Cn1nc(C(F)(F)F)c(/C=N/OC(=O)c2ccccc2Cl)c1SCc1ccc(Cl)cc1,7.08 µM (active),
O=C(NCC(=O)N(c1ccccc1)C(C(=O)NC1CCCC1)c1cccnc1)c1cccs1 (stereo not given),2 µM (active),
CN(C)Cc1ccccc1-c1ccc2ncnc(NCc3ccccc3)c2c1,15.8 µM (active),
COc1ccccc1OCCCCCc1c(C)n[nH]c1C,inactive,
CCc1nnc(NC(=O)CCC(=O)NCc2ccccc2OC)s1,inactive,
C/C(=N\OC(=O)c1ccccc1F)c1nccs1,inactive,
CCNC(=S)NNC(=O)c1cc(C)on1,inactive,
CN(Cc1ccco1)c1ncncc1-c1cccc(NS(C)(=O)=O)c1,0.794 µM (active),
CCNc1ncc2nc(CCc3ccccc3)c(=O)n(C3CC3)c2n1,15.8 µM (active),
CC(C)N(Cc1ccccc1)S(=O)(=O)c1n[nH]c(C(C)(C)C)n1,,-24.5% [at 11.4 µM]
CC(C)C(=O)NCCCc1ccccc1,,2.86% [at 11.4 µM]
CC1=C(C(=O)NCCN2CCN(C)CC2)C2(CCC(C)CC2)OC1=O (stereo not given),inactive,
COC(=O)c1ccc(C23CC2(C(NP(=O)(c2ccccc2)c2ccccc2)c2ccccc2)C3)cc1 (stereo not given),3.16 µM (active),
NC(=O)C(=O)O,inactive,
O=C(N/N=C/c1c[nH]c2ccccc12)c1cc(-c2ccc(-c3ccccc3)cc2)n[nH]1,,-5.85% [at 2.29 µM]
CSc1nc(N)nc(SCC(=O)Nc2ccc(Cl)cc2)c1C#N,inactive,

Structure (SMILES),AC50,"activity, negative = inhibition"
C[C@H]1[C@@H](O)[C@@H](C)\C=C/C=C\C=C/C=C\C=C/C=C\C=C/[C@@H](O[C@H]2O[C@@H](C)[C@@H](O)[C@@H](N)[C@@H]2O)C[C@@H]2O[C@](O)(C[C@@H](O)C[C@@H](O)[C@@H](O)CC[C@@H](O)C[C@@H](O)CC(=O)O[C@H]1C)C[C@@H](O)[C@H]2C(=O)O (stereo in doubt),inactive,
C=C(CC)C(=O)c1ccc(OCC(=O)O)c(Cl)c1Cl,inactive,
CC(C)(C)C1CCc2c(C(=O)N/N=C/c3cccs3)csc2C1 (stereo not given),,5.34% [at 2.29 µM]
COC(=O)N1CCC2(CC1)CN(C(=O)Nc1ccc(OC)cc1)C2,inactive,
C[N+]1(C)CCC(OC(=O)C(c2ccccc2)c2ccccc2)CC1,inactive,
Oc1ccc(C2Nc3cccc4cccc(c34)N2)c(O)c1,15.8 µM (active),
COc1ccc(-n2c(=O)c(-c3cccc(C#N)c3)nc3cnc(N4CCNCC4)nc32)cc1,inactive,
COc1cccc(-c2nc(NC3CC3)c3ccccc3n2)c1,1.26 µM (active),
Cc1c(Cl)c(S(N)(=O)=O)cc2c1=NC=NS=2(=O)O,,-13% [at 11.4 µM]
C=CCn1c(=O)c2c(nc(Br)n2Cc2ccccc2Cl)n(C)c1=O,0.794 µM (active),
CC(C(=O)NC1CCCC1)N(C(=O)c1snc(C(N)=O)c1N)c1ccc2c(c1)OCCO2 (stereo not given),3.55 µM (active),
Cc1ccc(-n2ccc(=O)c(-c3ccnc(SCc4cccc(Cl)c4)n3)n2)cc1,8.91 µM (active),
Cn1c(SCc2nnc(-c3ccc(F)cc3)o2)nnc1C1COc2ccccc2O1 (stereo not given),14.1 µM (active),
COc1cc(CC(=O)OC2CCOC2=O)cc(OC)c1OC (stereo not given),inactive,
CCc1c2c(nc3c(C(C)C)cccc13)-c1cccc(=O)n1C2,15.8 µM (active),
CCOC(=O)C(NC(C)=O)C(OC(C)=O)c1cccc(N(CCO)CCO)c1 (stereo not given),inactive,
COCCNC(=O)COC(=O)/C=C/c1cnc2ccccc2n1,,-3.34% [at 2.29 µM]
C[C@@](N)(C(=O)O)c1ccc(P(=O)(O)O)cc1,inactive,
COCCn1c(=O)c(CCc2ccccc2)nc2cnc(Oc3ccc(OC)cc3)nc21,3.16 µM (active),
CN(C)C(=O)c1ccc(-c2cc(NCc3ccccc3)ncn2)cc1,inactive,
Cc1nn(-c2ccc(F)cc2)c(C)c1NS(=O)(=O)c1ccc2ccccc2c1,4.47 µM (active),
COc1cc(/C=N/NC(N)=O)c(Br)cc1OCC(=O)Nc1ccccc1C,3.55 µM (active),
COc1nc(/C(N)=N/O)nc(N2CCCCC2)n1,inactive,
Cn1cccc1CC(=O)N/N=C\c1cccs1,,3.8% [at 2.29 µM]
Cn1nc(C(F)(F)F)c(/C=N/OCc2c(Cl)cccc2Cl)c1Cl,inactive,

Structure (SMILES),AC50,"activity, negative = inhibition"
COc1cccc(-n2ccnc2SCC(=O)Nc2nccs2)c1,3.55 µM (active),
Cc1cc(C)n(-c2nc3c(c(=O)[nH]c(=O)n3C)n2CC(C)C)n1,inactive,
Cc1ccc2c(c1)N(CC(=O)NC1CCC(C)CC1)C(=O)CO2 (stereo not given),7.08 µM (active),
N#C/C(=C\c1ccc(O)c(O)c1)C(=O)NCCCc1ccccc1,2.51 µM (active),
CCCS(=O)(=O)N1CCCC(C(=O)NCCN2CCC(Cc3ccccc3)CC2)C1 (stereo not given),inactive,
O=C(NCCN1CCN(Cc2ccccc2)CC1)C1CC(=O)N(C2CCCC2)C1 (stereo not given),inactive,
COc1ccc(Cn2c(SCc3ccccc3C)nc3cc(OC)c(OC)cc3c2=N)cc1,8.91 µM (active),
COc1ccccc1CNC(=O)C1CCN(S(=O)(=O)N2CC(C)CC(C)C2)CC1 (stereo not given),11.2 µM (active),
C=CC[C@@H]1C=C[C@H](O/N=C2\c3cc(OC)ccc3O[C@H](c3cccc(OC)c3)[C@H]2O)[C@H](CO)O1,,-80.3% [at 11.4 µM]
CC(Oc1ccc(Cl)cc1)C(=O)/C=C/N(C)C (stereo not given),inactive,
COc1cccc(Nc2ncc3nc(C)c(=O)n(CCc4ccccc4)c3n2)c1,7.94 µM (active),
Cc1ccc2nc(Cc3ccc(N)cc3)[nH]c2c1,1.78 µM (active),
O=C(Nc1ccc(Cl)c(C(F)(F)F)c1)C1CCCN(S(=O)(=O)c2cnc[nH]2)C1 (stereo not given),0.126 µM (active),
Cc1csc(NC(=O)CCNS(=O)(=O)c2ccc3c(c2)c(=O)n(C)c(=O)n3C)n1,7.94 µM (active),
CO[C@@H]1COC(=O)[C@@H](CCSC)NC(=O)C/C=C\[C@@H](C)COC(=O)[C@H](C)NC(=O)C/C=C\[C@H]1C,,-17.8% [at 11.4 µM]
COc1cc(/C=C\C(=O)N2CCC=CC2=O)cc(OC)c1OC,inactive,
COc1cccc(-c2cc(NCCc3c[nH]c4ccc(OC)cc34)ncn2)c1,7.94 µM (active),
CCCOc1ccc(C(=O)NNC(=S)NC(=O)CC)cc1,,-8.65% [at 2.29 µM]
O=C(c1cc(C(F)(F)F)cc(C(F)(F)F)c1)N1CCC2(CC1)CN(Cc1ccccc1)C2,inactive,
CCc1nc(N[C@H](C(=O)O)C(C)CC)c2oc3ccccc3c2n1 (stereo not given in full),inactive,
COC(=O)N1CCC[C@@]2(CCN(c3ncccn3)C2)C1,inactive,
Cc1oc(-c2cccs2)[n+]([O-])c1C,inactive,
COc1cc(C2C(=O)N(C3CCCC3)CC(=O)N2Cc2ccco2)ccc1OC(C)C (stereo not given),8.91 µM (active),
CCN1C(=O)[C@H]2[C@H]3[C@H](O)[C@H](O)C/C(=N/O[C@@H](C)c4cn([C@H]5COC[C@H]5O)nn4)[C@@H]3CC[C@@H]2C1=O,,-18.4% [at 11.4 µM]
CCOC(=O)NC(=O)CSc1nc2ccc(OCC)cc2[nH]1,28.2 µM (active),
